A short description of experiment [1]: qHTS RealTime-Glo MT Cell Viability Assay in HepG2 cells - 40 hour (AID 1224870). Note: nearly all actives have a fitted effect of over 50% in size. Note: potency is the fitted concentration of half-maximal effect. The method in brief: (§1)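 Real-time viability: cells seeded at 600 per well together with NanoLuc and cell-permeant prosubstrate, compounds added after 5 h incubation. Luminescence tracked at 0, 8, 16, 24, 32 and 40 h of exposure.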
Background: qHTS replaces the single test concentration by a dilution series.

The nature of experiment [2]: qHTS RealTime-Glo MT Cell Viability Assay in HEK293 cells - 16 hour (AID 1224872). Note: nearly all actives have a fitted effect of over 50% in size. Note: potency is the fitted concentration of half-maximal effect. The method in brief:
(§2)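 Homogeneous bioluminescent viability format in HEK293 cells (600 cells/well). Following 5 h at 37 C/5% CO2, 23 nL compound was pintooled; the signal was measured repeatedly during 40 h incubation.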

The nature of experiment [3]: qHTS RealTime-Glo MT Cell Viability Assay in HepG2 cells - 8 hour (AID 1224873). Note: nearly all actives have a fitted effect of over 55% in size. In outline:
as §1

The nature of experiment [4]: qHTS RealTime-Glo MT Cell Viability Assay in HEK293 cells - 40 hour (AID 1224874). Note: nearly all actives have a fitted effect of over 50% in size. Note: potency is the fitted concentration of half-maximal effect. The settings on record: RealTime-Glo luminescence; max response: stronger effect = lower value. The method in brief: (§3)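 600 cells/well were plated with the nonlytic NanoLuc/prosubstrate reagent, pre-incubated 5 h, then given 23 nL of compound in DMSO. Incubation at 37 C for 40 h, with luminescence from viable-cell-reduced substrate read repeatedly from 0 h.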

Experiment [5] can be described thus: A CellTox Green Cytotoxicity Assay to monitor cytotoxicity in HEK293 cells - 24 hour (AID 1224875). Note: nearly all actives have a fitted effect of over 45% in size. Note: potency is the fitted concentration of half-maximal effect. In outline: (§4)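 HEK293 cells, 600/well, were preincubated 5 hours and then exposed to compounds at 37 C for up to 40 hours. A cell-impermeant cyanine dye staining dead-cell DNA was read by fluorescence at 0, 8, 16, 24, 32 and 40 h time points.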
Experiment [6] is described as follows: qHTS RealTime-Glo MT Cell Viability Assay in HepG2 cells - 32 hour (AID 1224877). Note: nearly all actives have a fitted effect of over 55% in size. Note: potency is the fitted concentration of half-maximal effect. The method in brief:
(§5)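 Cell number in HepG2 cultures estimated from NanoLuc luminescence generated by metabolic reduction of a prosubstrate by living cells. The homogeneous, nonlytic format allowed repeated reads at 0, 8, 16, 24, 32 and 40 h of compound exposure.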

The nature of experiment [7]: A CellTox Green Cytotoxicity Assay to monitor cytotoxicity in HepG2 cells - 24 hour (AID 1224878). Note: nearly all actives have a fitted effect of over 45% in size. Note: potency is the fitted concentration of half-maximal effect. The method in brief: (§6)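 HepG2 cells, 600/well, preincubated 5 h with CellTox Green dye, then exposed to Tox21 compounds in DMSO at 37 C for up to 40 h. Dead-cell DNA fluorescence read at the indicated time point.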
The nature of experiment [8]: A CellTox Green Cytotoxicity Assay to monitor cytotoxicity in HepG2 cells - 40 hour (AID 1224879). Note: nearly all actives have a fitted effect of over 40% in size. Note: potency is the fitted concentration of half-maximal effect. The method in brief: as §6
Experiment [9] in a line: qHTS RealTime-Glo MT Cell Viability Assay in HEK293 cells - 0 hour (AID 1224880). Note: top concentration of the series differs between compounds; nearly all actives have a fitted effect of over 45% in size. In outline:
as §3

Experiment [10] can be described thus: A CellTox Green Cytotoxicity Assay to monitor cytotoxicity in HEK293 cells - 32 hour (AID 1224881). Note: nearly all actives have a fitted effect of over 40% in size. Note: potency is the fitted concentration of half-maximal effect. The method in brief:
as §4

A short description of experiment [11]: A CellTox Green Cytotoxicity Assay to monitor cytotoxicity in HepG2 cells - 0 hour (AID 1224882). Note: nearly all actives have a fitted effect of over 35% in size. Note: potency is the fitted concentration of half-maximal effect. The method in brief:
as §6

A short description of experiment [12]: A CellTox Green Cytotoxicity Assay to monitor cytotoxicity in HepG2 cells - 32 hour (AID 1224883). Note: nearly all actives have a fitted effect of over 50% in size. Note: potency is the fitted concentration of half-maximal effect. In outline: as §6
The nature of experiment [13]: A CellTox Green Cytotoxicity Assay to monitor cytotoxicity in HEK293 cells - 8 hour (AID 1224884). Note: nearly all actives have a fitted effect of over 35% in size. Note: potency is the fitted concentration of half-maximal effect. The method in brief:
as §4

A short description of experiment [14]: qHTS RealTime-Glo MT Cell Viability Assay in HepG2 cells - 16 hour (AID 1224885). Note: nearly all actives have a fitted effect of over 50% in size. Note: potency is the fitted concentration of half-maximal effect. In outline:
as §5

Experiment [15] is described as follows: qHTS RealTime-Glo MT Cell Viability Assay in HEK293 cells - 24 hour (AID 1224886). Note: nearly all actives have a fitted effect of over 50% in size. Note: potency is the fitted concentration of half-maximal effect. The method in brief: as §2
A short description of experiment [16]: qHTS RealTime-Glo MT Cell Viability Assay in HEK293 cells - 8 hour (AID 1224887). Note: nearly all actives have a fitted effect of over 50% in size. Note: potency is the fitted concentration of half-maximal effect. In outline:
as §3

Experiment [17] can be described thus: qHTS RealTime-Glo MT Cell Viability Assay in HepG2 cells - 0 hour (AID 1224889). Note: nearly all actives have a fitted effect of over 50% in size. Note: potency is the fitted concentration of half-maximal effect. The method in brief:
as §5

Experiment [18] is described as follows: A CellTox Green Cytotoxicity Assay to monitor cytotoxicity in HepG2 cells - 16 hour (AID 1224876). Note: nearly all actives have a fitted effect of over 45% in size. In outline:
as §6

Experiment [19] is described as follows: A CellTox Green Cytotoxicity Assay to monitor cytotoxicity in HEK293 cells - 16 hour (AID 1224888). Note: nearly all actives have a fitted effect of over 35% in size. Note: potency is the fitted concentration of half-maximal effect. The method in brief:
as §4

From PubChem BioAssay (Tox21) come the findings set out here.

SMILES strings stand for the structures. Values joined by “and” are separate entries in the source; they are usually repeats but may differ in a detail not shown here. Equal values may be shown once. Results filed as inconclusive are left out. The source holds several records for some structures; these can differ, active in one and inactive in another. Active and inactive are the calls of the source. Calls come from the whole dose curve; as a rule, active = well fitted curve in the direction sought with a large enough effect in the repeat runs; inconclusive = weak or mixed curves; inactive = no such curve, though single readings can be large; an effect the other way counts as inactive or inconclusive.
% is set by controls: 0 for no effect and ±100 for the full control effect.

On to `CCC(C)(C)c1ccc(O)cc1`, for which the Potency entry in experiment [1], in experiment [2], in experiment [3], in experiment [6], in experiment [9] and in experiment [11] was “inactive” in each case. Besides, the Potency entry in [13], in experiment [14], in experiment [15], in experiment [16] and in [17] was “inactive” in each case. Also, the max response in [4] was -5.76% (inactive) and -0.143% (inactive). Further, the Potency in experiment [5] was 49.5 µM (active) and 49 µM (active); in experiment [7] it was 49.5 µM (active) and 43.6 µM (active) and 23.9 µM (active); in experiment [8] it was 44.1 µM (active) and 38.9 µM (active) and 21.3 µM (active); in experiment [10], 49.5 µM (active) and 43.6 µM (active); in experiment [12], 44.1 µM (active) and 38.9 µM (active) and 21.3 µM (active).
On to `CC(C)C(=O)OCC(C)(C)C(OC(=O)C(C)C)C(C)C` (configuration not stated), for which the Potency result in experiment [1], in experiment [2], in [3], in experiment [5], in [18] and in experiment [6] was “inactive” in each case. The Potency entry in experiment [7], in experiment [8], in experiment [9], in [10], in [12] and in experiment [13] was “inactive” throughout. In addition, the Potency result in experiment [14], in experiment [15], in [16], in experiment [19] and in experiment [17] was “inactive” each time. In addition, the max response in experiment [4] is -10.2% (inactive) and 4.91% (inactive).
In the case of `Nc1ccc(Cl)cc1N`, the Potency result in experiment [1], in experiment [3], in [6], in experiment [9], in experiment [14] and in experiment [17] was “inactive” each time. For the same compound, the Potency was 24.5 µM (active) in experiment [5]; “inactive and 21.9 µM (active)” in experiment [7]; 10.2 µM (active) and 21.9 µM (active) in experiment [8]; 21.9 µM (active) in [10]; “inactive and 19.5 µM (active)” in [11]; “inactive and 23.2 µM (active)” in [12]. In addition, the Potency in experiment [13] is 24.5 µM (active); in experiment [16] it was 40.4 µM (active); in [19], 24.5 µM (active).
Regarding `Oc1ccc(-c2ccccc2)cc1`, the Potency entry in experiment [1], in [3], in [5], in experiment [6], in experiment [9] and in experiment [11] was “inactive” in each case. The Potency entry in experiment [13], in [14], in experiment [19] and in experiment [17] was “inactive” each time. Also, the Potency entry in experiment [7] is “inactive and 49 µM (active)”; in [8], “inactive and 49 µM (active)”; in [10] it was 24.2 µM (active) and inactive; in [12], “inactive and 49 µM (active)”; in experiment [15], 21.9 µM (active).
For `CCC(=O)O[C@H]1CC[C@H]2[C@@H]3CCC4=CC(=O)CC[C@]4(C)[C@H]3CC[C@]12C`, the Potency result in [1], in experiment [3], in experiment [6] and in experiment [14] was “inactive” each time. For the same compound, the Potency in [5] was 19.5 µM (active) and 5.35 µM (active); in [7], 43.6 µM (active); in experiment [8], 49 µM (active) and inactive; in experiment [10], 19.5 µM (active) and 19 µM (active); in [12] it was 43.6 µM (active); in experiment [13], 34.7 µM (active) and inactive. Also, the Potency was 21.9 µM (active) and 23.9 µM (active) in experiment [15]; 38.9 µM (active) in [16]; 7.76 µM (active) in experiment [17].
On to `ClC1C(Cl)C(Cl)C(Cl)C(Cl)C1Cl` (configuration not stated), for which the Potency result in experiment [1], in experiment [3], in [6], in experiment [9], in experiment [11] and in [14] was “inactive” throughout. The Potency result in experiment [17] is “inactive”. In addition, the Potency in experiment [4] is 54.9 µM (active); in experiment [7], “inactive and 43.6 µM (active)”; in experiment [8], “inactive and 38.9 µM (active)”; in [12], “inactive and 43.6 µM (active)”; in experiment [13], “inactive and 43.6 µM (active)”; in [15], “inactive and 49 µM (active)”.
Take `OCC(O)CO`: the Potency entry in experiment [1], in experiment [2], in experiment [3], in experiment [5], in [18] and in experiment [6] was “inactive” throughout. Also, the Potency result in experiment [7], in experiment [8], in [9], in [10], in experiment [12] and in [13] was “inactive” throughout. For the same compound, the Potency result in experiment [14], in [15], in experiment [19] and in experiment [17] was “inactive” throughout. The max response in [4] is -4.06% (inactive) and 6% (inactive).
Regarding `CCCCCc1cc(O)cc(O)c1`, the Potency entry in experiment [1] is “inactive and 49 µM (active)”; in experiment [2], 24.5 µM (active); in [6], “inactive and 49 µM (active)”; in experiment [14] it was “inactive and 43.6 µM (active)”; in experiment [15], 38.9 µM (active). In addition, the Potency result in experiment [5], in [9], in experiment [10], in experiment [11], in experiment [13] and in experiment [19] was “inactive” in each case. In experiment [17], the Potency entry was “inactive”.
In the case of `CCN(CC)C(=O)/C(Cl)=C(\C)OP(=O)(OC)OC`, the Potency entry in experiment [1], in experiment [2], in experiment [3], in experiment [5], in experiment [6] and in experiment [7] was “inactive” throughout. For the same compound, the Potency entry in [8], in [9], in [10], in [11], in experiment [12] and in [13] was “inactive” in each case. Further, the Potency result in experiment [14], in experiment [15], in [19] and in experiment [17] was “inactive” in each case. In experiment [4], the max response is -0.126% (inactive) and -1.25% (inactive).
